The subject of experiment [1] is Wnt5a (protein binding on small-molecule microarray). Nature of the experiment: Wnt5a binders on small-molecule microarray, primary screen, biophysical, 635/667 nm fluorescence (AID 1142).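 Also: fluorescence read at 667 nm with signal to noise per printed feature.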 As to conditions: 635 nm fluorescence, higher = more signal.
A short description of experiment [2]: cell viability in Huh7 cells, primary screen, cytotoxicity control for HCV replication inhibitor project, CellTiter-Glo luminescence, basal, 48 h (AID 1143).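 Also: Huh7 hepatoma cells carrying a hepatitis C replication reporter with no stimulus; test concentration not given here.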 As to conditions: Huh7 HCV replicon, higher = more signal, called active from +8 up or from −8 down. For orientation: In ATP-based viability assays light output follows the ATP content of the culture.
Experiment [3] in a line: P. aeruginosa biofilm formation inhibitors, primary screen, PAO1 strain, BacTiter-Glo luminescence, LB-PBS (AID 1144). As to conditions: 12 h, higher = more signal.
A short description of experiment [4]: CREB reporter modulators without forskolin, primary screen, cell-based, PC12, CRE-LacZ reporter, unstimulated (AID 1145). As to conditions: no forskolin, luminescence, 4.5 h, higher = more signal, called active from +8 up or from −8 down.
Experiment [5] can be described thus: CREB reporter modulators under forskolin, primary screen, cell-based, PC12, CRE-LacZ reporter, forskolin-stimulated (AID 1146).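 Also: PC12 cells with 6xCRE LacZ reporter stimulated by forskolin 10 µM; beta-galactosidase reporter signal reflecting CREB driven transcription.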 As to conditions: luminescence, 4.5 h, higher = more signal, called active from +8 up or from −8 down.
In experiment [6] the target is Streptavidin (Streptomyces avidinii) (UniProt P22629). Nature of the experiment: streptavidin binders on small-molecule microarray, primary screen, artefact control for SMM compound annotation, biophysical, 635/667 nm fluorescence (AID 1147).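 Also: signal reflects streptavidin binding to arrayed compounds as a control protein.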 As to conditions: streptavidin binding, higher = more signal.
Experiment [7] in a line: small-molecule binders of probe aInhba, primary screen, biochemical, small-molecule microarray, 635/667 nm fluorescence (AID 1148).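 Also: score merges 667nm spot fluorescence with signal-to-noise for antibody binding to printed compounds.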 As to conditions: higher = more signal.
The target in experiment [8] is Torsin-1A (Homo sapiens) (UniProt O14656). Nature of the experiment: torsin A binders from cell lysate, primary screen, small-molecule microarray, wild-type, 635/667 nm (AID 1149). As to conditions: COS7 hTOR1A-WT lysate, 635 nm fluorescence, higher = more signal.
For experiment [9] the target is unchanged. Nature of the experiment: small-molecule binders of mutant TOR1A in lysate, primary screen, cell lysate, small-molecule microarray, COS7 lysate, 635/667 nm fluorescence (AID 1150).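 Also: score pools 667 nm emission and signal to noise measuring lysate protein binding.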 As to conditions: COS7 hTOR1A mutant lysate, 635 nm fluorescence, higher = more signal.
In experiment [10] the test system is Sonic hedgehog protein (Shh). Nature of the experiment: small-molecule binders of Shh protein, primary screen, biochemical, small-molecule microarray, 635/667 nm fluorescence (AID 1151).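 Also: Shh protein binding to compounds spotted on small-molecule microarray slides; score combines spot fluorescence intensity with signal-to-noise across triplicate slides.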 As to conditions: small-molecule microarray binding, 635 nm fluorescence; higher = more signal.
The nature of experiment [11]: E. coli DRC41 culture turbidity changes, primary screen, E. coli filamentation inducer project, strain DRC41, OD650, 48 h (AID 1152).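 Also: E. coli MC1000 strain DRC41 lacking acrAB efflux pump and sulA.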 As to conditions: E. coli DRC41 (acrAB sulA), higher = more signal, called active from +8 up or from −8 down.
Experiment [12] is described as follows: small-molecule binders of probe aLefty1, primary screen, biochemical, small-molecule microarray, 635/667 nm fluorescence (AID 1153).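 Also: score merges spot fluorescence with signal-to-noise ratio from the scanned slide images.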 As to conditions: higher = more signal.
A short description of experiment [13]: PSAC antagonists in infected red cells, primary screen, cell-based, P. falciparum Indochina, OD700, 1 h (AID 1154). As to conditions: P. falciparum Indochina infected RBC osmotic lysis, higher = more signal, called active from +8 up or from −8 down.
Experiment [14] in a line: PSAC antagonists in infected red cells, primary screen, cell-based, P. falciparum Indochina, OD700, 2 h (AID 1155).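 Also: lysis reports solute entry through the parasite surface anion channel PSAC; channel blockers reduce lysis of infected cells.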 As to conditions: P. falciparum Indochina infected erythrocytes, osmotic lysis OD700; higher = more signal, called active from +8 up or from −8 down.
The nature of experiment [15]: osmotic lysis modulators in infected erythrocytes, primary screen, PSAC antagonist project, cell-based, P. falciparum Indochina, OD700, 3 h (AID 1156). As to conditions: higher = more signal, called active from +8 up or from −8 down.
Experiment [16] can be described thus: PSAC antagonists in infected red cells, primary screen, cell-based, P. falciparum Indochina, OD700, 18 h (AID 1157). As to conditions: P. falciparum Indochina infected erythrocytes, osmotic lysis OD700, 18 h; higher = more signal, called active from +8 up or from −8 down.
Experiment [17] is described as follows: modulators of S6 phosphorylation in cells, primary screen, cell-based, A549, cytoblot, luminescence, serum-stimulated (AID 1158).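 Also: serum-stimulated A549 lung adenocarcinoma cells; signal is phosphorylated S6 detected by cytoblot immunostaining with HRP secondary.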 As to conditions: A549 phospho-S6 cytoblot, 5 h, higher = more signal.
In experiment [18] the target is NADPH oxidase 2 (Homo sapiens) (UniProt P04839). Nature of the experiment: NOX2-dependent H2O2 signal modulators, primary screen, NOX inhibitor project, cell-based, HEK293-NOX2, PMA-stimulated, Amplex Red fluorescence (AID 1159). Also: test concentration not given here. As to conditions: 45 min, higher = more signal, called active from +8 up or from −8 down.
Experiment [19] has as its target NADPH oxidase 4 (Homo sapiens) (UniProt Q9NPH5). Nature of the experiment: NOX4-dependent H2O2 signal modulators, primary screen, NOX inhibitor project, cell-based, HEK293-NOX4, tetracycline-induced, Amplex Red fluorescence (AID 1160). As to conditions: 45 min, higher = more signal, called active from +8 up or from −8 down.
Experiment [20] concerns the target NADPH oxidase 5 (Homo sapiens) (UniProt Q96PH1). Nature of the experiment: NOX5-dependent H2O2 signal modulators, primary screen, NOX inhibitor project, cell-based, HEK293-NOX5, Amplex Red fluorescence (AID 1161). As to conditions: HEK293-NOX5, ionomycin, 45 min, higher = more signal.

The source made the active and inactive calls. Unless noted, no rule for the calls is given here.

NADPH oxidase 2 (Homo sapiens), sequence (P04839 whole entry, looked up): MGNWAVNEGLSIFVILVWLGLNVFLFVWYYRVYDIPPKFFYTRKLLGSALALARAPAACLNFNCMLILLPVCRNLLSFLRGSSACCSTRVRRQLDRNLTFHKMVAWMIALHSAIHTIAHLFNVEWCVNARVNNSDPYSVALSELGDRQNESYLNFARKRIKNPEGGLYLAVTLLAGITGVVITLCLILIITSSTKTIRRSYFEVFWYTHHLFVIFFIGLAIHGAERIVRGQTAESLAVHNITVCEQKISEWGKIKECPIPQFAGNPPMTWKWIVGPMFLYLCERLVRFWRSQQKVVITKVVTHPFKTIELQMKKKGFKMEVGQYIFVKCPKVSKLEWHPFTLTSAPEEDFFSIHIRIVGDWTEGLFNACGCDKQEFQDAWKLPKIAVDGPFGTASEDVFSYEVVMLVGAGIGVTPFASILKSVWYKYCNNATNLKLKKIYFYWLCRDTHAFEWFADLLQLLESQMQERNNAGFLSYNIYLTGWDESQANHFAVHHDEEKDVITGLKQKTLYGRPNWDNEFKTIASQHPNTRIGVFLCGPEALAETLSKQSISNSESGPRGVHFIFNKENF
Streptavidin (Streptomyces avidinii), sequence (P22629 whole entry, looked up): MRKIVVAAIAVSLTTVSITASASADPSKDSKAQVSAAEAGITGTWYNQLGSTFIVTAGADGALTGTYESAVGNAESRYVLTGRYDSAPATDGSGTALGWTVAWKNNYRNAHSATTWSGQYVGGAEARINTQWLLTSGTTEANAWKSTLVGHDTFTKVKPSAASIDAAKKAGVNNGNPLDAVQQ
NADPH oxidase 5 (Homo sapiens), sequence (Q96PH1 whole entry, looked up): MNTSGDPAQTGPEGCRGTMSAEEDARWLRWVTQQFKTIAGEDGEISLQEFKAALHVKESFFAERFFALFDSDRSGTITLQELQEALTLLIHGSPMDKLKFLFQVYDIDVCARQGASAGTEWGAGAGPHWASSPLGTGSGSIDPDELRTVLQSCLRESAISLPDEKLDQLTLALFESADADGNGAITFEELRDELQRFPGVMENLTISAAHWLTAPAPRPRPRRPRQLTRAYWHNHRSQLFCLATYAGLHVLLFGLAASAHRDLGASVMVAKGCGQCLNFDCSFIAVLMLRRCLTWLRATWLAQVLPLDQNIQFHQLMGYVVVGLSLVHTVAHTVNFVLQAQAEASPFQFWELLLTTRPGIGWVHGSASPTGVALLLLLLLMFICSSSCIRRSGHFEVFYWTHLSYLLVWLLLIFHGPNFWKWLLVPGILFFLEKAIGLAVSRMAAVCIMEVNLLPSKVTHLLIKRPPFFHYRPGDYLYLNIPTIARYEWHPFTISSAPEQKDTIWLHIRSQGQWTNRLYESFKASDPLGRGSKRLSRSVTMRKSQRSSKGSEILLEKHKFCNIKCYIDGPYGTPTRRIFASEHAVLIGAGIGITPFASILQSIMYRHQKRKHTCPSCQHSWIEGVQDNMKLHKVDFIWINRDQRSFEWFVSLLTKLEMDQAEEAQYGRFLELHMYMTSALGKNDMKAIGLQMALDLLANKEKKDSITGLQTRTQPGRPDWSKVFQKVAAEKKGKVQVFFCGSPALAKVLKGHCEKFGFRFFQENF
Torsin-1A (Homo sapiens), sequence (O14656 whole entry, looked up): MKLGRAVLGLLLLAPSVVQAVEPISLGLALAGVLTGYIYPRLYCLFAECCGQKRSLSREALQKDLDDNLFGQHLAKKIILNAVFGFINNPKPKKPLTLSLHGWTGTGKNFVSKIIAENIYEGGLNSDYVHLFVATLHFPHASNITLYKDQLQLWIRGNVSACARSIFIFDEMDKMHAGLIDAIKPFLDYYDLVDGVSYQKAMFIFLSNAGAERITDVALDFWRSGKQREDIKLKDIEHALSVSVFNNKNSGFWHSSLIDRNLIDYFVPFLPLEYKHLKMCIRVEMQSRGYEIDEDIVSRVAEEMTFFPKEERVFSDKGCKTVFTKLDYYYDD
NADPH oxidase 4 (Homo sapiens), sequence (Q9NPH5 whole entry, looked up): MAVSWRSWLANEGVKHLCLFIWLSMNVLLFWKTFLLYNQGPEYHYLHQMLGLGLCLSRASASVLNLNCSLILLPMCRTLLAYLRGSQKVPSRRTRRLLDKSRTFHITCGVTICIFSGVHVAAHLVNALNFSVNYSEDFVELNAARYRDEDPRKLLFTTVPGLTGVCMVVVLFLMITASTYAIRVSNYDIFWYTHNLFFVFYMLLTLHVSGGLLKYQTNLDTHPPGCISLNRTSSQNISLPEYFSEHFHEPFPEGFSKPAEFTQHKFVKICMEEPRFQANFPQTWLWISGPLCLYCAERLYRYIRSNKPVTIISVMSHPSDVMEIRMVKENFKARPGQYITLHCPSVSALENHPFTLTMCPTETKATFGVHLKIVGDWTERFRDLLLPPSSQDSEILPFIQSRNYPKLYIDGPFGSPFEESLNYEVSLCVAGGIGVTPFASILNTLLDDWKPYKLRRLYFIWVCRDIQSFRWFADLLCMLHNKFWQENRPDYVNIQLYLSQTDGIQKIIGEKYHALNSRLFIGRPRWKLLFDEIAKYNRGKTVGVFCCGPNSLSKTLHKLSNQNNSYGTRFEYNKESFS

For the compound `O=C1C=C[C@@H](O)[C@@H]2[C@@H]3C(=O)N(C4CCCCC4)C(=O)[C@@H]3CC[C@@H]12`, the composite z-score in [1] was 0.474; in experiment [6] it was -0.748; in [7], 0.177; in the experiment with Torsin-1A (Homo sapiens) [8] it was 0.54; with Torsin-1A (Homo sapiens) [9], 0.595; in experiment [10], 0.781. In addition, the composite z-score in experiment [12] was -0.0501. In addition, the z-score in [2] was -2.62 (inactive); in [3], 0.411 (inactive); in experiment [4], 0.25 (inactive); in [5], 0.915 (inactive); in [11], -0.188 (inactive); in experiment [13], 0.0831 (inactive). Further, the z-score was -0.0709 (inactive) in [14]; -0.446 (inactive) in [15]; 0.0822 (inactive) in experiment [16]; -0.493 in experiment [17]; 0.33 (inactive) in experiment [18]; 0.563 (inactive) in [19]. The z-score in experiment [20] is -0.266.

For the compound `CN1CCc2nc(-c3ccccc3)c(-c3ccccc3)cc2C1`, the composite z-score is 0.0321 in experiment [1]; 0.0666 in experiment [6]; -0.176 in experiment [7]; 0.214 in the experiment with Torsin-1A (Homo sapiens) [8]; 0.539 in the experiment with Torsin-1A (Homo sapiens) [9]; 0.464 in [10]. The compound further returned a composite z-score in experiment [12] of -0.0748. Further, the z-score is 0.55 (inactive) in [2]; 0.99 (inactive) in [3]; 1.65 (inactive) in experiment [4]; 0.0655 (inactive) in [5]; 0.67 (inactive) in [11]; 0.296 (inactive) in experiment [13]. Further, the z-score in [14] is -0.0787 (inactive); in experiment [15] it was 0.406 (inactive); in [16], -0.021 (inactive); in [17] it was -0.76; in experiment [18], -0.512 (inactive); in experiment [19] it was -0.0205 (inactive). The compound further yielded a z-score in [20] of -0.409.

`COc1ccc(COC(=O)NN=C2C[C@@H](O)[C@@H](O)[C@@H]3[C@@H]4C(=O)N(C5CCCCC5)C(=O)[C@@H]4CC[C@@H]23)cc1`: the composite z-score in experiment [1] was 0.0311; in experiment [6], 0.576; in [7], -0.0774; with Torsin-1A (Homo sapiens) [8], -0.367; with Torsin-1A (Homo sapiens) [9] it was 0.223; in experiment [10], -0.791. Besides, the composite z-score in [12] was 0.94. For the same compound, the z-score in experiment [2] was -0.252 (inactive); in experiment [3] it was 0.755 (inactive); in experiment [4], 2.32 (inactive); in experiment [5] it was 0.0868 (inactive); in experiment [11], -0.83 (inactive); in [13], 6.59 (inactive). Further, the z-score is 1.25 (inactive) in [14]; 0.101 (inactive) in [15]; 0.622 (inactive) in experiment [16]; -0.185 in experiment [17]; -0.623 (inactive) in experiment [18]; -0.069 (inactive) in experiment [19]. In addition, the z-score in experiment [20] stood at 0.391.

With `C#CCCCON=C1C[C@@H](O)[C@@H](O)[C@@H]2[C@@H]3C(=O)N([C@@H](C)c4ccccc4)C(=O)[C@@H]3CC[C@@H]12`, the composite z-score in experiment [1] is 0.025; in experiment [6], 0.214; in experiment [7] it was -0.239; with Torsin-1A (Homo sapiens) [8], -0.281; with Torsin-1A (Homo sapiens) [9], -0.434; in experiment [10] it was 0.0938. Further, the composite z-score in [12] was 0.0824. The z-score in experiment [2] is 0.341 (inactive); in experiment [3] it was -0.0365 (inactive); in experiment [4], 0.0676 (inactive); in experiment [5], 0.227 (inactive); in experiment [11], 0.0467 (inactive); in [13], 0.433 (inactive). The z-score in experiment [14] was 0.186 (inactive); in experiment [15], -0.195 (inactive); in experiment [16], -0.139 (inactive); in experiment [17] it was -0.507; in experiment [18], 0.362 (inactive); in experiment [19], 0.574 (inactive). Besides, the z-score in experiment [20] was -0.132.

The values are drawn from PubChem BioAssay.
